In PubChem BioAssay (Tox21):
Values joined by “and” are separate entries in the source; they are usually repeats but may differ in a detail not shown here. Identical values can stand only once. Records with an inconclusive call do not appear. Some compounds were tested as several samples or in several runs, with calls that do not always agree. Active and inactive are the calls of the source. Calls come from the whole dose curve; as a rule, active = well fitted curve in the direction sought with a large enough effect in the repeat runs; inconclusive = weak or mixed curves; inactive = no such curve, though single readings can be large; an effect the other way counts as inactive or inconclusive.

How the values were obtained:
[1] = qHTS RealTime-Glo MT Cell Viability Assay in HepG2 cells - 40 hour (AID 1224870); note: nearly all actives have a fitted effect of over 50% in size; note: potency is the fitted concentration of half-maximal effect
Summary of the method: (§1)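 Real-time viability: cells seeded at 600 per well together with NanoLuc and cell-permeant prosubstrate, compounds added after 5 h incubation. Luminescence tracked at 0, 8, 16, 24, 32 and 40 h of exposure.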

[2] = A CellTox Green Cytotoxicity Assay to monitor cytotoxicity in HEK293 cells - 40 hour (AID 1224871); note: nearly all actives have a fitted effect of over 45% in size; note: potency is the fitted concentration of half-maximal effect
Summary of the method: (§2)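 Tox21 screen in HEK293: membrane-impermeant cyanine dye fluoresces on binding dead-cell DNA; compound pinned 5 h post-seeding, plates held at 37 C, signal read repeatedly through 40 h.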

[3] = qHTS RealTime-Glo MT Cell Viability Assay in HEK293 cells - 16 hour (AID 1224872); note: nearly all actives have a fitted effect of over 50% in size; note: potency is the fitted concentration of half-maximal effect
Summary of the method: (§3)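 Cells + reagent dispensed (600 cells/well, HEK293) → 5 h at 37 C/5% CO2 → 23 nL compound in DMSO pinned → 40 h at 37 C → luminescence read at 0, 8, 16, 24, 32, 40 h.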

[4] = qHTS RealTime-Glo MT Cell Viability Assay in HepG2 cells - 8 hour (AID 1224873); note: nearly all actives have a fitted effect of over 55% in size
Summary of the method: as §1

[5] = qHTS RealTime-Glo MT Cell Viability Assay in HEK293 cells - 40 hour (AID 1224874); settings: RealTime-Glo luminescence; max response: stronger effect = lower value; note: nearly all actives have a fitted effect of over 50% in size; note: potency is the fitted concentration of half-maximal effect
Summary of the method: (§4)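 HEK293 + NanoLuc + prosubstrate, 600 cells/well; 5 h, 37 C/5% CO2; compound 23 nL in DMSO by pintool; 37 C; luminescence read at 0, 8, 16, 24, 32 and 40 h time points.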

[6] = qHTS RealTime-Glo MT Cell Viability Assay in HepG2 cells - 32 hour (AID 1224877); note: nearly all actives have a fitted effect of over 55% in size; note: potency is the fitted concentration of half-maximal effect
Summary of the method: (§5)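 Real-time, nonlytic viability: 600 HepG2 cells/well mixed with NanoLuc enzyme plus prosubstrate; 5 h settle, compound (DMSO) added by pintool; luminescence monitored over 40 h at 37 C.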

[7] = A CellTox Green Cytotoxicity Assay to monitor cytotoxicity in HepG2 cells - 24 hour (AID 1224878); note: nearly all actives have a fitted effect of over 45% in size; note: potency is the fitted concentration of half-maximal effect
Summary of the method: (§6)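 Measurements at 0, 8, 16, 24, 32 and 40 h of treatment captured CellTox Green fluorescence in HepG2 cells that had been co-plated with reagent and preincubated 5 h at 37 C/5% CO2.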

[8] = A CellTox Green Cytotoxicity Assay to monitor cytotoxicity in HepG2 cells - 40 hour (AID 1224879); note: nearly all actives have a fitted effect of over 40% in size; note: potency is the fitted concentration of half-maximal effect
Summary of the method: as §6

[9] = A CellTox Green Cytotoxicity Assay to monitor cytotoxicity in HEK293 cells - 32 hour (AID 1224881); note: nearly all actives have a fitted effect of over 40% in size; note: potency is the fitted concentration of half-maximal effect
Summary of the method: as §2

[10] = A CellTox Green Cytotoxicity Assay to monitor cytotoxicity in HepG2 cells - 0 hour (AID 1224882); note: nearly all actives have a fitted effect of over 35% in size
Summary of the method: as §6

[11] = A CellTox Green Cytotoxicity Assay to monitor cytotoxicity in HepG2 cells - 32 hour (AID 1224883); note: nearly all actives have a fitted effect of over 50% in size
Summary of the method: as §6

[12] = A CellTox Green Cytotoxicity Assay to monitor cytotoxicity in HEK293 cells - 8 hour (AID 1224884); note: nearly all actives have a fitted effect of over 35% in size
Summary of the method: as §2

[13] = qHTS RealTime-Glo MT Cell Viability Assay in HepG2 cells - 16 hour (AID 1224885); note: nearly all actives have a fitted effect of over 50% in size; note: potency is the fitted concentration of half-maximal effect
Summary of the method: as §5

[14] = qHTS RealTime-Glo MT Cell Viability Assay in HEK293 cells - 24 hour (AID 1224886); note: nearly all actives have a fitted effect of over 50% in size; note: potency is the fitted concentration of half-maximal effect
Summary of the method: as §3

[15] = qHTS RealTime-Glo MT Cell Viability Assay in HEK293 cells - 8 hour (AID 1224887); note: nearly all actives have a fitted effect of over 50% in size; note: potency is the fitted concentration of half-maximal effect
Summary of the method: as §4

[16] = A CellTox Green Cytotoxicity Assay to monitor cytotoxicity in HEK293 cells - 16 hour (AID 1224888); note: nearly all actives have a fitted effect of over 35% in size
Summary of the method: as §2

[17] = qHTS RealTime-Glo MT Cell Viability Assay in HepG2 cells - 0 hour (AID 1224889); note: nearly all actives have a fitted effect of over 50% in size; note: potency is the fitted concentration of half-maximal effect
Summary of the method: as §5

[18] = A CellTox Green Cytotoxicity Assay to monitor cytotoxicity in HEK293 cells - 24 hour (AID 1224875); note: series mostly up to about 77 µM; nearly all actives have a fitted effect of over 45% in size
Summary of the method: as §2

[19] = A CellTox Green Cytotoxicity Assay to monitor cytotoxicity in HepG2 cells - 16 hour (AID 1224876); note: nearly all actives have a fitted effect of over 45% in size
Summary of the method: as §6

[20] = qHTS RealTime-Glo MT Cell Viability Assay in HEK293 cells - 0 hour (AID 1224880)
Summary of the method: as §4
% is set by controls: 0 for no effect and ±100 for the full control effect.

C[C@]12CCC(=O)C=C1CC[C@@H]1[C@@H]2C(=O)C[C@@]2(C)[C@H]1CC[C@]2(O)C(=O)CO
active: Potency [17] 5.49 µM
inactive: Potency [1] | Potency [2] | Potency [3] | Potency [4] | max response [5] -10% and -11.4% | Potency [6] | Potency [7] | Potency [8] | Potency [9] | Potency [10] | Potency [11] | Potency [12] | Potency [13] | Potency [14] | Potency [15] | Potency [16]

O=[N+]([O-])c1ccc2c(c1)Cc1ccccc1-2
inactive: Potency [1] | Potency [2] | Potency [3] | Potency [4] | Potency [18] | Potency [19] | Potency [6] | Potency [7] | Potency [8] | Potency [20] | Potency [9] | Potency [10] | Potency [12] | Potency [13] | Potency [14] | Potency [15] | Potency [16]

c1ccc2c(c1)Oc1ccccc1S2
49.8 µM (active) and inactive: Potency [2] | Potency [9]
inactive: Potency [1] | Potency [3] | Potency [4] | Potency [19] | Potency [6] | Potency [7] | Potency [8] | Potency [20] | Potency [10] | Potency [11] | Potency [12] | Potency [13] | Potency [14] | Potency [15] | Potency [16]

OC[C@H]1O[C@@H]2O[C@H]3[C@H](O)[C@@H](O)[C@@H](O[C@H]4[C@H](O)[C@@H](O)[C@@H](O[C@H]5[C@H](O)[C@@H](O)[C@@H](O[C@H]6[C@H](O)[C@@H](O)[C@@H](O[C@H]7[C@H](O)[C@@H](O)[C@@H](O[C@H]8[C@H](O)[C@@H](O)[C@@H](O[C@H]1[C@H](O)[C@H]2O)O[C@@H]8CO)O[C@@H]7CO)O[C@@H]6CO)O[C@@H]5CO)O[C@@H]4CO)O[C@@H]3CO
inactive: Potency [1] | Potency [2] | Potency [3] | Potency [4] | Potency [18] | Potency [19] | Potency [6] | Potency [7] | Potency [8] | Potency [20] | Potency [9] | Potency [10] | Potency [12] | Potency [13] | Potency [14] | Potency [15] | Potency [16]

c1ccc2sc(SSN3CCOCC3)nc2c1
inactive and 49 µM (active): Potency [6]
inactive and 54.9 µM (active): Potency [1]
active: Potency [2] 38.8 µM and 49 µM | Potency [3] 43.6 µM | Potency [5] 19.5 µM and 43.6 µM | Potency [7] 54.9 µM | Potency [8] 54.8 µM and 49 µM | Potency [9] 38.8 µM and 54.9 µM | Potency [13] 54.9 µM | Potency [14] 38.8 µM and 49 µM | Potency [15] 48.9 µM
inactive: Potency [20] | Potency [10] | Potency [12] | Potency [16] | Potency [17]

COC(C)COC(C)COC(C)CO (configuration not stated)
inactive: Potency [1] | Potency [2] | Potency [3] | Potency [4] | Potency [18] | Potency [19] | Potency [6] | Potency [7] | Potency [8] | Potency [20] | Potency [9] | Potency [10] | Potency [11] | Potency [12] | Potency [13] | Potency [14] | Potency [15] | Potency [16]

O=C1c2cccc(O)c2C(=O)c2c(O)cccc21
inactive: Potency [1] | Potency [2] | Potency [4] | Potency [19] | Potency [6] | Potency [7] | Potency [8] | Potency [20] | Potency [9] | Potency [10] | Potency [11] | Potency [12] | Potency [13] | Potency [16]

CC(C)Oc1ccc2c(=O)c(-c3ccccc3)coc2c1
active: Potency [14] 12 µM
inactive: Potency [1] | Potency [2] | Potency [4] | Potency [6] | Potency [7] | Potency [8] | Potency [20] | Potency [9] | Potency [10] | Potency [11] | Potency [12] | Potency [13] | Potency [16]

c1ccc2c(c1)c1cccc3ccc4cccc2c4c31
inactive: Potency [2] | Potency [3] | Potency [4] | max response [5] -16.2% | Potency [19] | Potency [6] | Potency [7] | Potency [8] | Potency [20] | Potency [9] | Potency [10] | Potency [11] | Potency [12] | Potency [13] | Potency [15] | Potency [16] | Potency [17]
inactive and 19.5 µM (active): Potency [14]
active: Potency [5] 19.5 µM

CC(C(=O)O)c1cccc(C(=O)c2ccccc2)c1 (configuration not stated)
inactive: Potency [1] | Potency [2] | Potency [3] | Potency [4] | Potency [18] | Potency [6] | Potency [7] | Potency [8] | Potency [20] | Potency [9] | Potency [10] | Potency [12] | Potency [13] | Potency [14] | Potency [15] | Potency [16] | Potency [17]

Cc1cccc([N+](=O)[O-])c1C
inactive: Potency [1] | Potency [2] | Potency [3] | Potency [4] | max response [5] 2.52% and -15.5% | Potency [6] | Potency [7] | Potency [8] | Potency [20] | Potency [9] | Potency [10] | Potency [11] | Potency [12] | Potency [13] | Potency [14] | Potency [15] | Potency [16] | Potency [17]

CCCCC(CC)COCC1CO1 (configuration not stated)
inactive: Potency [1] | Potency [2] | Potency [3] | Potency [4] | Potency [18] | Potency [6] | Potency [7] | Potency [8] | Potency [20] | Potency [9] | Potency [10] | Potency [11] | Potency [12] | Potency [13] | Potency [14] | Potency [15] | Potency [16] | Potency [17]
